# According to PubChem BioAssay (Tox21):
# Where “and” joins values, the source holds several entries; their conditions need not be identical. Equal entries are not always repeated. A number with no mark means an inactive call. Records with an inconclusive call do not appear. Calls of active or inactive are those of the source. Calls come from the whole dose curve; as a rule, active = well fitted activation curve with a large enough effect in the repeat runs; inconclusive = weak or mixed curves; inactive = flat fitted curve, though single readings scatter.
# Assay: A CellTox Green Cytotoxicity Assay to monitor cytotoxicity in HEK293 cells - 32 hour (AID 1224881); note: nearly all actives have a fitted effect of over 40% in size
# Conditions: CellTox Green fluorescence; series mostly up to 76.8 µM; cytotoxicity increase: at the top concentration
# Outline: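 Homogeneous no-lysis format: HEK293 cell suspension mixed with CellTox Green reagent, seeded, incubated 5 h at 37 C/5% CO2, then dosed by pintool with compound in DMSO.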
# % is set by controls: 0 for no effect and ±100 for the full control effect; potency is the fitted concentration of half-maximal effect.
SMILES,cytotoxicity increase,Potency
N#Cc1ccc(N(CC(N)=O)CC(F)(F)F)cc1C(F)(F)F,0.266%,–
CCCCn1cc[n+](C)c1.[Cl][Fe-]([Cl])([Cl])[Cl],0.343%,–
CN1C2CCC(C)(C)C1CC(OC(=O)C(O)(c1cccs1)c1cccs1)C2 (stereo not drawn),6.78% [at 35.3 µM],–
O=C(O)[C@H](O)[C@@H](O)C(=O)O,0.658%,–
ClC1=C(Cl)[C@]2(Cl)[C@H]3[C@H]([C@@H]4C=C[C@H]3C4)[C@@]1(Cl)C2(Cl)Cl,–,54.9 µM (active) and 49 µM (active)
CCNc1nc(NC(C)C(C)C)nc(SC)n1 (stereo not drawn),-9.93%,–
[Cl-].[Cl-].[Cl-].[Yb+3],-20.9%,–
CCN(CC)CCc1c[nH]c2ccccc12,-14.3%,–
O=C(O)CCCCCCNC1c2ccccc2CCc2ccccc21,-0.694% [at 35.3 µM],–
C#CCO,-0.663%,–
CCn1cc[n+](C)c1 (tested in a mixture with another compound),-1.39%,–
CC(=O)[O-].CC(=O)[O-].O.O.[Zn+2],2.76%,–
Clc1cc(Cl)c(-c2cc(Cl)c(Cl)cc2Cl)cc1Cl,-3.62% [at 35.3 µM],–
O=S(=O)(O)F,3.59%,–
COC(=O)/C=C(\C)OP(=O)(OC)OC,-0.601%,–
CN=C=O,1.7%,–
CNN,-8.56%,–
CC[C@H](C)[C@H]1O[C@]2(C=C[C@@H]1C)C[C@@H]1C[C@@H](C/C=C(\C)[C@@H](O[C@H]3C[C@H](OC)[C@@H](O[C@H]4C[C@H](OC)[C@@H](NC)[C@H](C)O4)[C@H](C)O3)[C@@H](C)/C=C/C=C3\CO[C@@H]4[C@H](O)C(C)=C[C@@H](C(=O)O1)[C@]34O)O2,–,12.3 µM (active)
O=[N+]([O-])c1ccccc1-c1ccccc1,-1.35%,–
COc1c2c(cc3c1OCO3)CCN(C)C2,3.41% [at 35.3 µM],–

SMILES,cytotoxicity increase,Potency
BrCC(Br)(Br)Br,27%,–
CCC[CH2][Sn]([CH2]CCC)([CH2]CCC)[CH2]CCC,–,13.8 µM (active)
O=[N+]([O-])c1cc(C(F)(F)F)c(Cl)c([N+](=O)[O-])c1Nc1ncc(C(F)(F)F)cc1Cl,–,24.5 µM (active)
CCCCN(CCCC)C(=S)[S-].CCCCN(CCCC)C(=S)[S-].[Ni+2],-10.7% [at 35.3 µM],–
CCCCn1cc[n+](C)c1 (tested in a mixture with another compound),-5.56%,–
CCC(C)Br (stereo not drawn),1.44%,–
C[N+]1(C)[C@@H]2CC[C@H]1CC(OC(=O)C(CO)c1ccccc1)C2 (stereo partly drawn),-5.1% [at 35.3 µM],–
CCCCc1ccccc1,0.694%,–
NC(=O)C(Cl)Cl,-0.0331%,–
COP(=S)(OC)Oc1ccc([N+](=O)[O-])c(C)c1,13.2%,–
CNC(=O)Oc1cc(C)cc(C(C)C)c1,-0.197%,–
CN,9.32%,–
CCNS(=O)(=O)C(F)(F)C(F)(F)C(F)(F)C(F)(F)C(F)(F)C(F)(F)C(F)(F)C(F)(F)F,-5.32%,–
[F][Sn]([c]1ccccc1)([c]1ccccc1)[c]1ccccc1,–,1.74 µM (active)
Clc1c(Cl)c(Cl)c(Cl)c(Cl)c1Cl,-13.5% [at 6.97 µM],–
Nc1nc(N)c(N)c(N)n1,–,49.2 µM (active)
Fc1ccc(C(OCCN2CCN(CCCc3ccccc3)CC2)c2ccc(F)cc2)cc1,–,23.9 µM (active)
CCN(CC)C(=O)N[C@@H]1C=C2c3cccc4[nH]cc(c34)C[C@@H]2N(C)C1,-1.52% [at 35.3 µM],–
O=C1C2(Cl)C3(Cl)C4(Cl)C(Cl)(Cl)C5(Cl)C3(Cl)C1(Cl)C5(Cl)C24Cl (stereo not drawn),–,38.3 µM (active) and 52.6 µM (active)

# Assay: A CellTox Green Cytotoxicity Assay to monitor cytotoxicity in HepG2 cells - 0 hour (AID 1224882); note: nearly all actives have a fitted effect of over 35% in size
# Conditions: CellTox Green fluorescence; series mostly up to 76.8 µM; cytotoxicity: at the top concentration
# Outline: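 Fluorescent DNA-binding dye, 600 HepG2 cells/well, 5 h preincubation then compound in DMSO; same plates read at 0–40 h, 37 C.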
SMILES,cytotoxicity,Potency
N#Cc1ccc(N(CC(N)=O)CC(F)(F)F)cc1C(F)(F)F,-12.9%,–
CCCCn1cc[n+](C)c1.[Cl][Fe-]([Cl])([Cl])[Cl],0.897%,–
CN1C2CCC(C)(C)C1CC(OC(=O)C(O)(c1cccs1)c1cccs1)C2 (stereo not drawn),1.52% [at 35.3 µM],–
O=C(O)[C@H](O)[C@@H](O)C(=O)O,-2.11%,–
ClC1=C(Cl)[C@]2(Cl)[C@H]3[C@H]([C@@H]4C=C[C@H]3C4)[C@@]1(Cl)C2(Cl)Cl,–,inactive
CCNc1nc(NC(C)C(C)C)nc(SC)n1 (stereo not drawn),-0.438%,–
[Cl-].[Cl-].[Cl-].[Yb+3],-7.65%,–
CCN(CC)CCc1c[nH]c2ccccc12,4.48%,–
O=C(O)CCCCCCNC1c2ccccc2CCc2ccccc21,1.07% [at 35.3 µM],–
C#CCO,-6.3%,–
CCn1cc[n+](C)c1 (tested in a mixture with another compound),0.659%,–
CC(=O)[O-].CC(=O)[O-].O.O.[Zn+2],0.524%,–
Clc1cc(Cl)c(-c2cc(Cl)c(Cl)cc2Cl)cc1Cl,1.51% [at 35.3 µM],–
O=S(=O)(O)F,0.461%,–
COC(=O)/C=C(\C)OP(=O)(OC)OC,-5%,–
CN=C=O,-0.996%,–
CNN,3.16%,–
CC[C@H](C)[C@H]1O[C@]2(C=C[C@@H]1C)C[C@@H]1C[C@@H](C/C=C(\C)[C@@H](O[C@H]3C[C@H](OC)[C@@H](O[C@H]4C[C@H](OC)[C@@H](NC)[C@H](C)O4)[C@H](C)O3)[C@@H](C)/C=C/C=C3\CO[C@@H]4[C@H](O)C(C)=C[C@@H](C(=O)O1)[C@]34O)O2,-7.15%,–
O=[N+]([O-])c1ccccc1-c1ccccc1,-3.2%,–
COc1c2c(cc3c1OCO3)CCN(C)C2,13.4% [at 35.3 µM],–

SMILES,cytotoxicity,Potency
BrCC(Br)(Br)Br,-3.78%,–
CCC[CH2][Sn]([CH2]CCC)([CH2]CCC)[CH2]CCC,–,38.9 µM (active)
O=[N+]([O-])c1cc(C(F)(F)F)c(Cl)c([N+](=O)[O-])c1Nc1ncc(C(F)(F)F)cc1Cl,-15.2%,–
CCCCN(CCCC)C(=S)[S-].CCCCN(CCCC)C(=S)[S-].[Ni+2],3.31% [at 35.3 µM],–
CCCCn1cc[n+](C)c1 (tested in a mixture with another compound),4.34%,–
CCC(C)Br (stereo not drawn),3.34%,–
C[N+]1(C)[C@@H]2CC[C@H]1CC(OC(=O)C(CO)c1ccccc1)C2 (stereo partly drawn),5.43% [at 35.3 µM],–
CCCCc1ccccc1,4.21%,–
NC(=O)C(Cl)Cl,1.44%,–
COP(=S)(OC)Oc1ccc([N+](=O)[O-])c(C)c1,-1.85%,–
CNC(=O)Oc1cc(C)cc(C(C)C)c1,-1.86%,–
CN,2.61%,–
CCNS(=O)(=O)C(F)(F)C(F)(F)C(F)(F)C(F)(F)C(F)(F)C(F)(F)C(F)(F)C(F)(F)F,4.99%,–
[F][Sn]([c]1ccccc1)([c]1ccccc1)[c]1ccccc1,-2.67%,–
Clc1c(Cl)c(Cl)c(Cl)c(Cl)c1Cl,1.34% [at 6.97 µM],–
Nc1nc(N)c(N)c(N)n1,–,49.2 µM (active)
Fc1ccc(C(OCCN2CCN(CCCc3ccccc3)CC2)c2ccc(F)cc2)cc1,-0.575% [at 35.3 µM],–
CCN(CC)C(=O)N[C@@H]1C=C2c3cccc4[nH]cc(c34)C[C@@H]2N(C)C1,-4.36% [at 35.3 µM],–
O=C1C2(Cl)C3(Cl)C4(Cl)C(Cl)(Cl)C5(Cl)C3(Cl)C1(Cl)C5(Cl)C24Cl (stereo not drawn),–,inactive
